# Data as given in article PMC4336329 (PLoS ONE, 2015).
# Hit rate of the full screen: of about 310,000 compounds, about 14,000 (4.5%) showed an effect of 50% or more. Effects have a minus sign here. Only a selection was taken, and strong results are over-represented in it overall.
# Target: human ether-à-go-go-related gene (hERG) potassium channel (human, UniProt Q12809)
# Assay: primary screen, population patch clamp on CHO cells stably expressing hERG; higher = less effect of the substance
# 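Also: peak tail current of the secondary pulse compared with the same well before compound.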
# human ether-à-go-go-related gene (hERG) potassium channel, sequence (Q12809 whole entry, looked up): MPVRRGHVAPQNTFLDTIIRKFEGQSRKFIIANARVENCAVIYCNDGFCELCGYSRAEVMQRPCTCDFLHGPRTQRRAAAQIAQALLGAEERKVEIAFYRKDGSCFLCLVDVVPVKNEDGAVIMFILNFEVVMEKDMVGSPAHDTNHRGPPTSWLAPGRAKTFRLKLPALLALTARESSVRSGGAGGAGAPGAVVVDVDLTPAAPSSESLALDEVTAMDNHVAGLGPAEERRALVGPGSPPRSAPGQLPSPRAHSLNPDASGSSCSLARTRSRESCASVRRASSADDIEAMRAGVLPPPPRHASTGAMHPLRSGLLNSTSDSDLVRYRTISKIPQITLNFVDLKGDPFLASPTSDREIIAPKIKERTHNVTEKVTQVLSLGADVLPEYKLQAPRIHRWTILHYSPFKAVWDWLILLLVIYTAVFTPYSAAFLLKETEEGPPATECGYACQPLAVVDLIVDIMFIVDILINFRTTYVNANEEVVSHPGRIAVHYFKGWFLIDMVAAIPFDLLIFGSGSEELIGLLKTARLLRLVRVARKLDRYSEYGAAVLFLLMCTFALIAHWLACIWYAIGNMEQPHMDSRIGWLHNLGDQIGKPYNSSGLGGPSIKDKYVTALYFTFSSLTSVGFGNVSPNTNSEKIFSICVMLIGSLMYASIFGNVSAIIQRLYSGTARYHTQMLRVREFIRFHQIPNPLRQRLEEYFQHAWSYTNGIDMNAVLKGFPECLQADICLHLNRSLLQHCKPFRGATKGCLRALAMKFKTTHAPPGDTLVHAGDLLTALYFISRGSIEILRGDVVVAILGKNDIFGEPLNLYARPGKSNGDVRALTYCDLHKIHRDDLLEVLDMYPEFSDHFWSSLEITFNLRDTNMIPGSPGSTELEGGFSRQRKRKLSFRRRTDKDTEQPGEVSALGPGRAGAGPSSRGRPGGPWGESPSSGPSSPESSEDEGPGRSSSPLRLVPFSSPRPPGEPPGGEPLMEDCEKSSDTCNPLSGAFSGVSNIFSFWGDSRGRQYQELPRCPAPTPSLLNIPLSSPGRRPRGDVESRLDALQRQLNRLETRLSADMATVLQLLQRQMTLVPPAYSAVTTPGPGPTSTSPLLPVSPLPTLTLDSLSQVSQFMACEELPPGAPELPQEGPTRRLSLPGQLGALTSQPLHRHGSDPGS
row,Compound,"hERG current change (%, negative = inhibition) at 10uM [%]"
1,CCc1cc2cccc(C)c2nc1SCC(=O)N1CCN(C(=O)c2ccco2)CC1,-54.4
2,Cc1ccc2c(Cl)cc(Cl)c(OCC(=O)NCCc3ccccn3)c2n1,-42.7
3,O=C(Cc1ccc(NS(=O)(=O)c2ccc(F)cc2)cc1)NCc1ccccc1,-16.4
4,CN(CC(=O)Nc1cc(S(=O)(=O)N2CCCC2)ccc1Cl)Cc1cccs1,-16
5,CCc1ccc2c(c1)C(C)=CC(C)(C)N2,17
6,O=C(CCCc1ccccc1)NCc1ccc(Cl)cc1,-15.3
7,CC1CCCN(C(=S)Nc2ccc3nc4n(c(=O)c3c2)CCCCC4)C1 (centres unmarked),-66.1
8,Cc1ccc(NS(=O)(=O)c2ccc(C)c(C(=O)N3CCN(C)CC3)c2)cc1.Cl,-14.8
9,COc1ccc(Cl)cc1NC(=O)NC1CCCCC1,10.3
10,CC1CCN(c2nc(-c3ccc(F)cc3)cc(C(F)(F)F)n2)CC1,15.6
11,Cc1cc(O)c(NC(=O)c2ccc(Br)o2)cc1C,-7.04
12,COc1ccc(Cl)cc1S(=O)(=O)N(C)CC(=O)NCc1ccccn1,17.8
13,O=C(NCc1ccc(F)cc1)C(=O)NCC1CCCN1S(=O)(=O)c1ccccc1 (centres unmarked),-38.2
14,O=C(NCCN1CCOCC1)c1cc2cc([N+](=O)[O-])ccc2s1,-63.3
15,Cn1c(=O)c2c(SCc3cccnc3)nc(C3CC3)nc2n(C)c1=O,-9.63
16,Cn1c(CN2CCN(S(C)(=O)=O)CC2)nc2cc([N+](=O)[O-])ccc21,-0.37
17,CCN(CC)c1nc(Nc2ccccc2)nc(Oc2ccc(=O)[nH]n2)n1,-14.2
18,Cn1c(CN2CCCCC2)nc2cc([N+](=O)[O-])ccc21,-0.791
19,CCOC(=O)c1ccc(NC(=S)N(CCCN2CCN(CC)CC2)Cc2ccco2)cc1,-76.5

row,Compound,"hERG current change (%, negative = inhibition) at 10uM [%]"
1,COc1ccc(-n2cnc3cc(C(=O)NCC4CCCO4)ccc32)cc1 (centres unmarked),-17.9
2,Cc1ccc(Nc2nnc(SCc3cc(=O)n4cc(C)ccc4n3)s2)cc1,-36.6
3,COc1ccc(C2C=C(c3ccccc3)Nc3nc(CCCO)nn32)cc1 (centres unmarked),-51.8
4,O=C(Nc1ccccc1)c1cccn(Cc2ccccc2)c1=O,13.7
5,COc1ccc(CN2CCC(Cc3ccccc3)CC2)cc1OC.O=C(O)C(=O)O,-70.3
6,Cc1cc2ncn(/N=C/c3ccc([N+](=O)[O-])o3)c2cc1C,-0.858
7,COc1ccc2c(c1)CCCN2S(=O)(=O)c1ccc(Cl)cc1,9.65
8,O=C(CCC(=O)c1ccccc1)NCc1cccc(C(F)(F)F)c1,4.89
9,CCc1cccc(CC)c1NC(=O)/C(C#N)=C/c1ccccc1C(F)(F)F,21.4
10,O=C(CN1CCCCC1)N1CCc2ccccc21,-6
11,O=C(c1ccc(CS(=O)Cc2ccc(Cl)cc2)o1)N1CCN(c2ccccc2)CC1 (centres unmarked),-51.8
12,CC(C)n1ncc2c(C(=O)N3CCN(c4ccccc4)CC3)cc(-c3ccccc3)nc21,17.2
13,Cc1nc2ccc(S(=O)(=O)NCC(=O)NCc3ccc(Cl)cc3)cc2s1,17.4
14,Cc1ccc(S(=O)(=O)N(C)C)cc1NC(=O)COC(=O)CCC1CCCCC1,2.99
15,Cc1ccccc1N(CC(=O)NC1CCCCC1)C(=O)c1csnn1,8.46
16,C=C1c2cc(CC)ccc2NC(=O)N1c1ccc(C)cc1,8.71
17,COC(=O)c1cc([N+](=O)[O-])ccc1N1CCN(Cc2ccccc2)CC1,-72.2
18,O=C(Nc1cccnc1)c1cccc(S(=O)(=O)N2CCOCC2)c1,4.06
19,CN(c1ccccc1)S(=O)(=O)c1cccc(NC(=O)CN2CCCc3ccccc32)c1,-2.81

row,Compound,"hERG current change (%, negative = inhibition) at 10uM [%]"
1,C[C@H]1CN=C(Nc2ccccc2)N1CCCC1CCCCC1,-62.2
2,COC(=O)c1cccc(CSc2nnc(-c3ccco3)n2-c2ccccc2)c1,-33.9
3,CCOC(=O)c1c(C)[nH]c(C(=O)CSc2ccccc2)c1C,3.05
4,CCCCN(CC)CCNC(=S)Nc1ccc2nc(N3CCN(C)CC3)cc(C)c2c1,-0.781
5,CCNC(=O)c1c(O)c2ccccc2[nH]c1=O,-62.5
6,CC(C(=O)NC1CCCC1)N(C(=O)CS(=O)CC(=O)Nc1ccc(F)cc1)c1ccc2c(c1)OCCO2 (centres unmarked),-3.58
7,Cc1cc2nccc(-c3ccccn3)n2n1,28.3
8,Cc1ccc(CSCC(=O)Nc2ccc3c(c2)OCO3)cc1,-14.5
9,COc1ccc(OCC(=O)N2CCN(C(=O)COc3ccccc3)CC2)cc1,-47.5
10,Cc1ccc(S(=O)(=O)N2CCN(Cc3csc(C)n3)CC2)cc1,6.87
11,COc1ccc2c(c1)C=C([C@@H]1C[C@H]3CN(c4ccccc4)C(=O)[C@]34CCCN14)CO2,-49.2
12,COc1ccccc1C(=O)N1CCN(CCNC(=O)C(=O)Nc2ccc(Br)c(C)c2)CC1,-48.8
13,COc1ccccc1-c1cc2nc(C)c(CCC(=O)NCc3ccc(F)cc3)c(C)n2n1,-49.7
14,O=C(O)C(=O)O.O=[N+]([O-])c1ccc(OCCN2CCNCC2)cc1,-76
15,COCCCNc1oc(-c2cccs2)nc1S(=O)(=O)c1ccc(C)cc1,-15.2
16,CCOc1ccc(NC(=S)N(CCc2ccncc2)C(C)C)cc1,-50.6
17,Cc1cc(N/N=C/c2ccc([N+](=O)[O-])o2)nc2ccccc12,1.15
18,N#CC1(NC(=O)CSc2nnc(-c3ccccc3F)o2)CCCCC1,-13.1
